The text below walks through data of PubChem BioAssay (Tox21).

Inconclusive results are not listed. Unmarked numbers belong to inactive results. Active and inactive are the calls of the source. Unless noted, calls come from the whole dose curve; as a rule, active = well fitted curve in the direction sought with a large enough effect in the repeat runs; inconclusive = weak or mixed curves; inactive = no such curve, though single readings can be large; an effect the other way counts as inactive or inconclusive.

Experiment [1] in a line: qHTS assay to identify small molecule antagonists of the thyroid receptor (TR) signaling pathway - cell viability counter screen (AID 743064). Note: nearly all actives have a fitted effect of over 50% in size. The method, boiled down: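 Same-well viability check: GH3.TRE-Luc cells stimulated with 1 nM T3 alongside test compound for 23.5 h, followed by CellTiter-Fluor fluorescence.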
Experiment [2] addresses Estrogen receptor (Homo sapiens) (UniProt P03372). Description: qHTS assay to identify small molecule antagonists of the estrogen receptor alpha (ER-alpha) signaling pathway (AID 743069; active = well fitted curve in the direction sought with a large enough effect in the signal ratio in the repeat runs, not every such curve was filed as active; the % refers to the signal ratio). In outline: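 Estradiol-stimulated ER-alpha-UAS-bla HEK293 cells, 18 hr compound exposure at 37C. LiveBLAzer B/G substrate, 2 hr RT, fluorescence read.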
In general terms: Quantitative high-throughput screening tests each substance at several concentrations.

Experiment [3] is described as follows: qHTS assay to identify small molecule antagonists of the estrogen receptor alpha (ER-alpha) signaling pathway - cell viability counter screen (AID 743074; calls by dose curve;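 note: HEK293 cells carrying ER-alpha-UAS-bla reporter stimulated with 17beta-estradiol; nearly all actives have a fitted effect of over 45% in size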).
Experiment [4] has as its target Estrogen receptor (Homo sapiens) (UniProt P03372). Put plainly: qHTS assay to identify small molecule agonists of the estrogen receptor alpha (ER-alpha) signaling pathway (AID 743075; calls by dose curve;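 note: HEK293 GripTite cells with ER-alpha and UAS-driven beta-lactamase reporter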).
Experiment [5] has the same target. Description: qHTS assay to identify small molecule agonists of the estrogen receptor alpha (ER-alpha) signaling pathway using the BG1 cell line (AID 743079). Note: nearly all actives have a fitted effect of over 20% in size.
Experiment [6] in a line: qHTS assay to identify small molecule antagonists of the estrogen receptor alpha (ER-alpha) signaling pathway using the BG1 cell line (AID 743080; calls by dose curve;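 note: BG1 cells stimulated with 17beta-estradiol alongside compound; series mostly up to about 70 µM; nearly all actives have a fitted effect of over 25% in size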). In outline: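 BG1-Luc-4E2 cells (endogenous full-length ER-alpha, 4xERE luciferase) hormone-starved 5 days in charcoal-stripped FBS, plated 4,000/well for 24 h, then compound plus 17beta-estradiol for 21.5 h at 37 C; ONE-Glo luminescence read.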

Experiment [7] can be described thus: qHTS assay to identify small molecule antagonists of the estrogen receptor alpha (ER-alpha) signaling pathway using the BG1 cell line - cell viability counter screen (AID 743081).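 Note: compound given together with 17beta-estradiol as the ER stimulus; nearly all actives have a fitted effect of over 45% in size.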 Note: potency is the fitted concentration of half-maximal effect.
The target in experiment [8] is Aryl hydrocarbon receptor (Homo sapiens) (UniProt P35869). Description: qHTS assay to identify small molecule that activate the aryl hydrocarbon receptor (AhR) signaling pathway (AID 743085).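 For activation: HG2L7.5c1 human HepG2 liver cells with stably integrated DRE-driven firefly reporter; series mostly up to about 70 µM.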 Note: nearly all actives have a fitted effect of over 15% in size. Note: potency is the fitted concentration of half-maximal effect. The method, boiled down:
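Reporter assay in engineered HepG2 line HG2L7.5c1, whose plasmid carries twenty dioxin responsive elements upstream of firefly luciferase. Treatment lasted 24 h at 37C; ONE-Glo luminescence gauged induction.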

Experiment [9] is described as follows: qHTS assay to identify small molecule that activate the aryl hydrocarbon receptor (AhR) signaling pathway - cell viability counter screen (AID 743086). Note: nearly all actives have a fitted effect of over 45% in size. Note: potency is the fitted concentration of half-maximal effect. In outline:
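HepG2-AhR-luc (HG2L7.5c1) cells, 4000/well, were preincubated 5 h at 37C, exposed to compound in qHTS format for 24 hr at 37C, then given CellTiter-Fluor for 30 min; viability was read as fluorescence in the reporter wells.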

The target in experiment [10] is Peroxisome proliferator-activated receptor gamma (Homo sapiens) (UniProt P37231). Put plainly: qHTS assay to identify small molecule agonists of the peroxisome proliferator-activated receptor gamma (PPARg) signaling pathway (AID 743094; active = well fitted activation curve with a large enough effect in the signal ratio in the repeat runs, not every such curve was filed as active; the % refers to the signal ratio). In outline:
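GeneBLAzer PPARg UAS-bla HEK293H cells were plated, rested 5 h, then exposed to compounds for 17 h at 37C. Beta-lactamase activity was read by LiveBLAzer B/G FRET substrate fluorescence after 1 h at room temperature.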

Experiment [11] has the same target. Description: qHTS assay to identify small molecule antagonists of the peroxisome proliferator-activated receptor gamma (PPARg) signaling pathway (AID 743191; calls by dose curve; note: series mostly up to about 63 µM; nearly all actives have a fitted effect of over 30% in size). The method, boiled down: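 GeneBLAzer PPARg UAS-bla HEK293H cells carrying a UAS-driven beta-lactamase reporter were plated at 3000 cells/well, preincubated 5 h at 37C, then given compound for 17 h at 37C; LiveBLAzer B/G FRET substrate was read after 1 h at room temperature.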

Experiment [12] can be described thus: qHTS assay to identify small molecule antagonists of the peroxisome proliferator-activated receptor gamma (PPARg) signaling pathway - cell viability counter screen (AID 743194). Note: nearly all actives have a fitted effect of over 55% in size. The method, boiled down: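 PPARg-UAS-bla HEK293H cells were plated, rested 5 h at 37 C, then treated with compounds plus rosiglitazone (50 nM final) for 17 h at 37 C; viability was then read by CellTiter-Glo luminescence after 30 min at room temperature.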

Experiment [13] in a line: qHTS assay for small molecule agonists of the antioxidant response element (ARE) signaling pathway (AID 743202; active = well fitted activation curve with a large enough effect in the signal ratio in the repeat runs, not every such curve was filed as active; the % refers to the signal ratio; note: potency is the fitted concentration of half-maximal effect). In outline:
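Compounds delivered in DMSO to ARE-bla HepG2 cells (2,000 cells/well, pre-incubated 5 h) and left 16 h at 37 C. LiveBLAzer B/G FRET substrate then added for 2 h at RT before fluorescence reading.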

A short description of experiment [14]: qHTS assay for small molecule agonists of the antioxidant response element (ARE) signaling pathway - cell viability counter screen (AID 743203; calls by dose curve; note: nearly all actives have a fitted effect of over 55% in size). The method, boiled down: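 ARE-bla HepG2 cells were plated, rested 5 h at 37C/5% CO2, then exposed to compounds in DMSO for 16 h. Viability was read as CellTiter-Glo luminescence after 30 min at room temperature, in the same wells as the ARE screen.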

A short description of experiment [15]: qHTS assay for small molecule activators of the heat shock response signaling pathway - cell viability counter screen (AID 743209). Note: nearly all actives have a fitted effect of over 50% in size. In outline:
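HSE-bla HeLa cells plated overnight, then exposed to Tox21 compounds (23 nL in DMSO) for 5 h at 37 C. After the bla reporter read, CellTiter-Glo was added in the same wells and luminescence read after 30 min at room temperature.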

Experiment [16] can be described thus: qHTS assay for small molecule activators of the heat shock response signaling pathway (AID 743210; active = well fitted activation curve with a large enough effect in the signal ratio in the repeat runs, with a control signal flat, not every such curve was filed as active; the % refers to the signal ratio;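 note: HeLa cells with beta-lactamase reporter driven by heat shock elements; series mostly up to about 63 µM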). The method, boiled down:
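Reporter gene assay: HeLa cells stably bearing an HSE-bla construct, compound treatment 5 h at 37 C, LiveBLAzer substrate 2.5 h at RT, fluorescence intensity.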

The subject of experiment [17] is thyroid hormone receptor (rat, GH3 cells). Description: qHTS assay to identify small molecule agonists of the thyroid receptor (TR) signaling pathway (AID 743066; calls by dose curve).
A further experiment addresses Aromatase (Homo sapiens) (UniProt P11511). Description: qHTS assay to identify aromatase inhibitors (AID 743083). Note: series mostly up to about 70 µM; nearly all actives have a fitted effect of over 55% in size.
A short description of experiment [18]: qHTS assay to identify aromatase inhibitors - cell viability counter screen (AID 743084).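 Note: cells stimulated with testosterone during compound exposure; nearly all actives have a fitted effect of over 55% in size.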 Note: potency is the fitted concentration of half-maximal effect.
The nature of experiment [19]: qHTS assay to identify small molecule antagonists of the thyroid receptor (TR) signaling pathway (AID 743065). Note: nearly all actives have a fitted effect of over 55% in size. Note: potency is the fitted concentration of half-maximal effect. In outline: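 GH3.TRE-Luc rat pituitary cells carrying two TR response elements driving luciferase were plated for 4 h, given compound plus 1 nM T3 (final), and incubated 23.5 h at 37 C. ONE-Glo luminescence measured reporter inhibition; CellTiter-Fluor fluorescence tracked cytotoxicity.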

Chain of Estrogen receptor (Homo sapiens) (P03372 whole entry, looked up): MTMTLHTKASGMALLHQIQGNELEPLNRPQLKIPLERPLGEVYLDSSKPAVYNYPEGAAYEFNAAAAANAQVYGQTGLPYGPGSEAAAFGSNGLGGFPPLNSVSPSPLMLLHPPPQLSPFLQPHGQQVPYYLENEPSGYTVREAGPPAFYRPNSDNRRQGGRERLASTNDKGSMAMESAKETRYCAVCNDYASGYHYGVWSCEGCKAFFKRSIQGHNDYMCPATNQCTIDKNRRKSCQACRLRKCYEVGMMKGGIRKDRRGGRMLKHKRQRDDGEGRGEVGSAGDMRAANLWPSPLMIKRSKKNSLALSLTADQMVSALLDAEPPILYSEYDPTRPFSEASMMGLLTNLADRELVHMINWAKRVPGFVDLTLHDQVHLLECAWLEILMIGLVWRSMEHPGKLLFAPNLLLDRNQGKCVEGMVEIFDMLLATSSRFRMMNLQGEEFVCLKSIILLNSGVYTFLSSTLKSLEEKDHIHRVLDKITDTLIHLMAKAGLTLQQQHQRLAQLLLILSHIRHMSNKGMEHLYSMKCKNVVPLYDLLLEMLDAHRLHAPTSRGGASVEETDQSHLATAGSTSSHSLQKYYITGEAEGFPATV
Chain of Aromatase (Homo sapiens) (P11511 whole entry, looked up): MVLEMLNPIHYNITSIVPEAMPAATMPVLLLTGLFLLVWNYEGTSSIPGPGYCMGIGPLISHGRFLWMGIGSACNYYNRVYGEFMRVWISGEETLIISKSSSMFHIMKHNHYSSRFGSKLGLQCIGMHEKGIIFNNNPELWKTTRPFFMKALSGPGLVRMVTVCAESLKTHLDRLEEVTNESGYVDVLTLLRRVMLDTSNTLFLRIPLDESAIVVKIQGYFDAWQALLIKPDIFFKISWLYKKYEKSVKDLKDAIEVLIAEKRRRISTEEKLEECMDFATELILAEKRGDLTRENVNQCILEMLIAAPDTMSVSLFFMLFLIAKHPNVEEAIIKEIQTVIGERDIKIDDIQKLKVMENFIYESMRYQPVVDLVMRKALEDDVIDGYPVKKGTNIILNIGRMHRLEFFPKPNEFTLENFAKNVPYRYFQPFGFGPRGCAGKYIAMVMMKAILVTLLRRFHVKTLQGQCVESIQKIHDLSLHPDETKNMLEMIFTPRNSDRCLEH
Chain of Peroxisome proliferator-activated receptor gamma (Homo sapiens) (P37231 whole entry, looked up): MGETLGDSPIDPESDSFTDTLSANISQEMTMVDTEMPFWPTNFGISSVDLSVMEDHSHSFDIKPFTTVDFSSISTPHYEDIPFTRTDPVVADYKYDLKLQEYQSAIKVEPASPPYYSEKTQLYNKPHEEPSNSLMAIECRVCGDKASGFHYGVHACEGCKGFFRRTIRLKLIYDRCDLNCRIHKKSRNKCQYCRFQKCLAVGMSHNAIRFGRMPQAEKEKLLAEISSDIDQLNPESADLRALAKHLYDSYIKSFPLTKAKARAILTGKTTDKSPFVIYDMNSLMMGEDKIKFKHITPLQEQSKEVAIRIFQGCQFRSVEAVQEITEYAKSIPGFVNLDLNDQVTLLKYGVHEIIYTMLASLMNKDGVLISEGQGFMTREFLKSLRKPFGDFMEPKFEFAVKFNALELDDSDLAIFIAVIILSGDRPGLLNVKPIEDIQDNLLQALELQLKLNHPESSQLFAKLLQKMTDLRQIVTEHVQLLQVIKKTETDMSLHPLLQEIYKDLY
Chain of Aryl hydrocarbon receptor (Homo sapiens) (P35869 whole entry, looked up): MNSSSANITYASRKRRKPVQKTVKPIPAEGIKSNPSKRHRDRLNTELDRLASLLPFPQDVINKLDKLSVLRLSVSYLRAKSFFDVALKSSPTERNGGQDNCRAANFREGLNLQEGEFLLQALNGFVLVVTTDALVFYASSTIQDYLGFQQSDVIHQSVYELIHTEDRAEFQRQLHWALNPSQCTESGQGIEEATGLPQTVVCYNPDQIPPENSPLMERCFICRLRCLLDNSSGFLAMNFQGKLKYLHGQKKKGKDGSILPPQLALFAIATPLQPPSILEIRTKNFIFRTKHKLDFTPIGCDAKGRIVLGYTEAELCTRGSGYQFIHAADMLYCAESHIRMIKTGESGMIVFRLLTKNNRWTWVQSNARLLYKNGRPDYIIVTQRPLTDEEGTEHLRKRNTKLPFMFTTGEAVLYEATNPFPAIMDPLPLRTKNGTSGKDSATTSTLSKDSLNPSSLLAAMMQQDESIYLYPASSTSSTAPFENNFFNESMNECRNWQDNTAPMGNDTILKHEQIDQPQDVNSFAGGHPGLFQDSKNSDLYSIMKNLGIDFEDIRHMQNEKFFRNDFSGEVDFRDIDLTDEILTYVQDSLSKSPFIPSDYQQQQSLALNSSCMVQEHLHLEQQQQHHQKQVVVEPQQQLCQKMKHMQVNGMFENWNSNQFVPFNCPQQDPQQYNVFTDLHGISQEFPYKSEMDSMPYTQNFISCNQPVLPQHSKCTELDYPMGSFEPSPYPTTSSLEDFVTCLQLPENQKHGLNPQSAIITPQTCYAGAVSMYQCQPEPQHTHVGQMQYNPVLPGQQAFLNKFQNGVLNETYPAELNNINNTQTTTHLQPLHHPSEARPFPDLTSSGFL

`Cc1ccc2ccccc2c1[N+](=O)[O-]`: the Potency result in experiment [1], in experiment [2], in [4], in [5], in experiment [6] and in experiment [7] was “inactive” throughout. For the same molecule, the Potency entry in experiment [8], in [9], in experiment [10], in experiment [11], in experiment [12] and in [13] was “inactive” throughout. In addition, the Potency result in experiment [14] is “inactive”. Besides, the result in experiment [3], in [15] and in [16] was inactive.

Turning to `O=C(Cl)c1ccc(F)c(Cl)c1`, the Potency entry (in [1]; in [2]; in experiment [4]; in experiment [6]; in experiment [7]; with Aromatase (Homo sapiens)) was “inactive” each time. Further, the Potency entry in experiment [18], in experiment [8], in experiment [9], in experiment [12], in experiment [13] and in experiment [14] was “inactive” in each case. The outcome in experiment [17], in experiment [3], in [15] and in [16] was inactive.

With `CC(C)(O)C(=O)O`, the Potency entry in [1], in experiment [7], in experiment [9], in [12] and in experiment [14] was “inactive” in each case. The result in experiment [17], in experiment [3], in experiment [15] and in experiment [16] was inactive.

Consider `C1=COCCC1`, for which the Potency entry in [19], in experiment [2], in experiment [4], in experiment [5], in experiment [6] and in experiment [7] was “inactive” each time. In addition, the Potency result (with Aromatase (Homo sapiens); in [18]; in experiment [9]; in experiment [11]; in experiment [12]; in [14]) was “inactive” throughout. The molecule was called inactive in experiment [17], in experiment [3] and in experiment [15].

As for `NC(=O)c1ccccc1C(N)=O`, the Potency result in experiment [19], in [2], in experiment [4], in experiment [5], in [6] and in [7] was “inactive” each time. The Potency result (with Aromatase (Homo sapiens); in [18]; in experiment [9]; in experiment [10]; in experiment [12]) was “inactive” each time. The call in experiment [17], in [3] and in experiment [15] was inactive. In addition, the Potency in experiment [8] is 54.7 µM (active).

With `O=C1c2ccccc2C(=O)C1c1ccc2cc(S(=O)(=O)O)cc(S(=O)(=O)O)c2n1`, the Potency entry (in experiment [19]; in experiment [2]; in experiment [4]; in [5]; in experiment [6]; in the experiment with Aromatase (Homo sapiens)) was “inactive” in each case. The Potency result in [8], in experiment [12] and in experiment [14] was “inactive” in each case. Moreover, the outcome in [17], in experiment [3] and in experiment [16] was inactive. Moreover, the Potency was 52.5 µM (active) in experiment [7], 29.5 µM (active) in [18], 33.1 µM (active) in [9] and 5.25 µM (active) in experiment [13].

As for `CC(COc1ccccc1)NC(C)C(O)c1ccc(O)cc1` (stereo not drawn), the Potency entry in experiment [19], in [2], in experiment [4], in experiment [5], in experiment [6] and in experiment [7] was “inactive” each time. The Potency result (with Aromatase (Homo sapiens); in [18]; in experiment [8]; in experiment [9]; in experiment [10]; in [11]) was “inactive” in each case. The Potency result in [12] and in [13] was “inactive” each time. Further, the result in experiment [17], in [3] and in experiment [15] was inactive.

Consider `CC(Cc1ccccc1)(NC(=O)CN)c1ccccc1` (stereo not drawn), for which the outcome in experiment [17], in experiment [3], in [15] and in experiment [16] was inactive. For the same molecule, the Potency entry (in [2]; in experiment [4]; in experiment [5]; in experiment [6]; in experiment [7]; in the experiment with Aromatase (Homo sapiens)) was “inactive” throughout. Besides, the Potency result in [18], in experiment [8], in experiment [9], in experiment [10], in experiment [11] and in [12] was “inactive” throughout. Also, in experiment [14], the Potency result was “inactive”.

As to `C[C@]12CCC(=O)C=C1[C@@H]1C[C@@H]1[C@H]1[C@@H]3[C@@H]4C[C@@H]4[C@@]4(CCC(=O)O4)[C@@]3(C)CC[C@@H]12`, in experiment [19], the Potency was 21.1 µM (active). The molecule was called inactive in experiment [17], in [3], in experiment [15] and in [16]. The Potency result (in experiment [7]; in the experiment with Aromatase (Homo sapiens); in experiment [18]; in experiment [8]; in [9]; in [12]) was “inactive” throughout. Moreover, in experiment [14], the Potency result is “inactive”.

Take `O=C(OCCCCCOC(=O)c1ccccc1)c1ccccc1`: the Potency entry (in experiment [19]; in [2]; in experiment [4]; in experiment [7]; with Aromatase (Homo sapiens); in experiment [18]) was “inactive” throughout. For the same molecule, the Potency result in experiment [8], in [9], in [10], in experiment [13] and in experiment [14] was “inactive” in each case. The call in experiment [17], in experiment [3], in experiment [15] and in [16] was inactive.
